Compound activity: PubChem BioAssay, Broad Institute
miR122 inh = activators of miR-122 sensor in Huh7 cells. Huh7 psiCHECK-miR122 Renilla luciferase sensor, 48 h. activation, % at 12.5 µM. 340,000 compounds, 0.14% hits;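 active = mean activation of 30% or more, with every replicate also reaching 30%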;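 also: higher luciferase signal means stronger suppression of miR-122 activity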
Numbers stand for hits. The full list was thinned out, with hits kept by preference.

What do the screens show for `CCOc1ccc(-c2ccc(NS(=O)(=O)c3cc([N+](=O)[O-])c(C)c([N+](=O)[O-])c3)cc2)nn1`?
miR122 inh: inactive

What do the screens show for `Cc1noc(C)c1NC(=O)N(C)C[C@@H]1Oc2ncc(C#Cc3ccc(F)cc3)cc2C(=O)N([C@H](C)CO)C[C@@H]1C`?
miR122 inh: inactive

How did CC(C)N(C[C@@H]1N[C@@H](CO)[C@@H]1c1ccccc1)S(=O)(=O)c1ccccc1 do in these assays?
miR122 inh: 67

How did COc1cccc(C#Cc2ccc3c(c2)O[C@H](CN(C)C(C)=O)[C@H](C)CN([C@H](C)CO)S3(=O)=O)c1 do in these assays?
miR122 inh: inactive

How did Cc1ccccc1-c1ccc2c(c1)O[C@H](CN(C)C(=O)Nc1ccccc1)[C@@H](C)CN([C@@H](C)CO)S2(=O)=O do in these assays?
miR122 inh: inactive

How did CO[C@H]1CN(C)C(=O)c2cc(NC(C)=O)ccc2OC[C@@H](C)N(C(=O)c2ccccc2)C[C@@H]1C do in these assays?
miR122 inh: inactive

What do the screens show for `C[C@@H]1CN([C@@H](C)CO)C(=O)c2cc(C3=CCCCC3)cnc2O[C@@H]1CN(C)CC1CCOCC1`?
miR122 inh: inactive

How did O=S(=O)(NCc1ccccc1)c1ccc2c(c1)OCCO2 do in these assays?
miR122 inh: inactive

How did c1ccc(-c2nnc3n2CCCC3)cc1 do in these assays?
miR122 inh: 33

What do the screens show for `CN1C(=O)c2cc(NS(=O)(=O)c3ccc(Cl)cc3)ccc2OC[C@H]2O[C@H](CC(=O)N3CCc4ccccc4C3)CC[C@@H]21`?
miR122 inh: 33

Results for CC(C)CC#Cc1cnc2c(c1)C(=O)N([C@H](C)CO)C[C@@H](C)[C@H](CN(C)CC1CCOCC1)O2 ?
miR122 inh: inactive

What do the screens show for `COc1ccc(NC(C)=O)cc1NC(C)C(=O)Nc1cc(C(F)(F)F)ccc1N1CCOCC1` (stereo not drawn)?
miR122 inh: inactive

How did C[C@@H]1CN([C@@H](C)CO)S(=O)(=O)c2ccc(C#CCN(C)C)cc2O[C@@H]1CN(C)Cc1ccc2c(c1)OCO2 do in these assays?
miR122 inh: inactive

What do the screens show for `Cc1noc(C)c1NC(=O)N(C)C[C@@H]1Oc2ncc(C#CCC(C)C)cc2C(=O)N([C@@H](C)CO)C[C@H]1C`?
miR122 inh: inactive

How did Cc1cc(C(=O)Nc2ccc3c(c2)C(=O)N(C)[C@@H]2CC[C@@H](CC(=O)N[C@H](C)c4ccccc4)O[C@H]2CO3)no1 do in these assays?
miR122 inh: 33

Results for C[C@@H]1CN([C@@H](C)CO)C(=O)c2cc(-c3ccncc3)cnc2O[C@H]1CN(C)C(=O)Cc1ccccn1 ?
miR122 inh: inactive

How did CCOc1ccc(CC(=N)C2=C(O)CC(C)(C)CC2=O)cc1OCC do in these assays?
miR122 inh: inactive

Results for C[C@@H]1CN([C@H](C)CO)S(=O)(=O)c2ccc(-c3ccc(C(=O)N(C)C)cc3)cc2O[C@@H]1CN(C)C(=O)C1CCC1 ?
miR122 inh: 43

Results for C[C@H]1CN([C@@H](C)CO)S(=O)(=O)c2ccc(-c3cncnc3)cc2O[C@@H]1CN(C)Cc1ccccn1 ?
miR122 inh: inactive

Results for C[C@H](O)C#Cc1cnc2c(c1)C(=O)N([C@H](C)CO)C[C@@H](C)[C@@H](CN(C)Cc1cncnc1)O2 ?
miR122 inh: inactive

Results for CO[C@@H]1CN(C)C(=O)c2ccc(NC(=O)c3ccccc3)cc2OC[C@@H](C)N(C)C[C@@H]1C ?
miR122 inh: inactive

How did C[C@@H]1CN([C@H](C)CO)S(=O)(=O)c2ccc(-c3ccccc3F)cc2O[C@@H]1CN(C)S(C)(=O)=O do in these assays?
miR122 inh: inactive

Results for O=S(=O)(NCCc1ccncc1)c1ccc(Br)cc1 ?
miR122 inh: inactive

What do the screens show for `CNC[C@H]1Oc2ncc(C#CCC3CCCC3)cc2C(=O)N([C@@H](C)CO)C[C@H]1C`?
miR122 inh: inactive

What do the screens show for `COc1ccc(NC(=O)N(C)C[C@@H]2Oc3ncc(/C=C/c4ccccc4)cc3C(=O)N([C@H](C)CO)C[C@@H]2C)cc1`?
miR122 inh: inactive

What do the screens show for `C[C@@H]1CN([C@@H](C)CO)S(=O)(=O)c2ccc(C#Cc3ccncc3)cc2O[C@@H]1CN(C)C(=O)Nc1ccc2c(c1)OCO2`?
miR122 inh: 43

What do the screens show for `COc1cccc(-c2cnc3c(c2)C(=O)N([C@H](C)CO)C[C@H](C)[C@H](CN(C)Cc2ccccc2)O3)c1`?
miR122 inh: inactive

Results for C[C@@H]1CN([C@@H](C)CO)S(=O)(=O)c2ccc(-c3ccccc3)cc2O[C@@H]1CN(C)S(=O)(=O)c1ccccc1F ?
miR122 inh: inactive

What do the screens show for `c1ccc2c(c1)ccc1nnnn12`?
miR122 inh: inactive

How did C/C=C/c1ccc2c(c1)O[C@@H](CN(C)C(=O)Nc1ccc(OC)cc1)[C@@H](C)CN([C@@H](C)CO)S2(=O)=O do in these assays?
miR122 inh: inactive

Results for COc1ccc(NS(=O)(=O)c2cccc(NC(=O)COc3ccccc3[N+](=O)[O-])c2)cc1 ?
miR122 inh: inactive

How did C[C@@H]1CN([C@@H](C)CO)C(=O)c2cc(C#CC3(O)CCCC3)cnc2O[C@H]1CN(C)S(=O)(=O)c1cccc(F)c1 do in these assays?
miR122 inh: inactive

What do the screens show for `C[C@@H]1CN([C@@H](C)CO)C(=O)c2cc(/C=C/c3ccccc3)cnc2O[C@@H]1CN(C)Cc1ccccc1F`?
miR122 inh: inactive

What do the screens show for `CCC(=O)N(C)C[C@@H]1Oc2cc(C#Cc3cccnc3)ccc2S(=O)(=O)N([C@@H](C)CO)C[C@@H]1C`?
miR122 inh: inactive

What do the screens show for `C[C@H]1CN([C@@H](C)CO)S(=O)(=O)c2ccc(-c3cncnc3)cc2O[C@H]1CN(C)Cc1ccccn1`?
miR122 inh: inactive

How did C[C@H]1CN([C@@H](C)CO)C(=O)c2cc(C#Cc3ccccn3)cnc2O[C@H]1CN(C)CC1CCOCC1 do in these assays?
miR122 inh: inactive

How did Cc1ccc(S(=O)(=O)Nc2ccc(C(=O)NCc3ccccn3)cc2)cc1 do in these assays?
miR122 inh: inactive

How did C[C@@H]1CN([C@H](C)CO)C(=O)c2cc(C#Cc3ccccn3)cnc2O[C@@H]1CN(C)CC1CCOCC1 do in these assays?
miR122 inh: inactive

How did COc1ccc(C#Cc2ccc3c(c2)O[C@H](CN(C)C(=O)CN2CCOCC2)[C@H](C)CN([C@H](C)CO)S3(=O)=O)cc1 do in these assays?
miR122 inh: 50

Results for CO[C@@H]1CN(C)C(=O)c2cc(NC(=O)c3ccc(F)cc3)ccc2OC[C@@H](C)N(C)C[C@H]1C ?
miR122 inh: inactive

What do the screens show for `O=C(Nc1c(C(=O)N2CCN(c3ccccn3)CC2)oc2ccccc12)c1ccc([N+](=O)[O-])cc1`?
miR122 inh: inactive

What do the screens show for `C[C@H](CO)N1C[C@H](C)[C@H](CN(C)C(=O)C2CCCCC2)Oc2ncc(C#CCc3ccccc3)cc2C1=O`?
miR122 inh: inactive

How did C/C=C/c1ccc2c(c1)O[C@@H](CN(C)C(=O)c1cccnc1)[C@@H](C)CN([C@@H](C)CO)S2(=O)=O do in these assays?
miR122 inh: inactive

How did Cc1ccccc1-c1ccc2c(c1)O[C@@H](CN(C)C(=O)Nc1ccccc1)[C@@H](C)CN([C@@H](C)CO)S2(=O)=O do in these assays?
miR122 inh: inactive
